The compounds below were run on CSNK1G3. Details: concentration: 1 μM, replicates: in singlicate; n = 1.
In the case of `O=C1NC(=O)C(c2ccccc2)=C1Nc1cccc(O)c1` [SB-390534], the “%Inh” value is reported as 8%.
With `COc1ccc(-c2cc3c(C)nc(N)nc3n([C@H]3CC[C@H](OCCO)CC3)c2=O)cn1` the “%Inh” value was 0%.
`Cn1c(=O)c(F)c(Nc2ccc(I)cc2F)c2c(=O)n(OC[C@H](O)CO)cnc21` was tested, and the “%Inh” value was 4%.
In the case of `Nc1n[nH]c2ncc(-c3ccccc3)cc12` [SB-517081], the “%Inh” value is reported as 6%.
In the case of `CCC(=O)c1c(-c2ccccc2)c2cc(Cl)ccc2c(=O)n1Cc1cc(S(C)(=O)=O)n(CC(N)=O)n1`, the “%Inh” value is reported as 0%.
For `Nc1ncnc2c1ncn2-c1ccc(Cl)cc1` [AH2635], the “%Inh” value was 17%.
`Cc1nnc(-c2ccc3ncn(-c4ccc(S(C)=O)cc4)c3c2)o1` (centres unmarked) was tested, and the “%Inh” value was 24%.
With `COc1cc2ncn(-c3cc(OCc4ccc(S(C)(=O)=O)cc4)c(C(N)=O)s3)c2cc1OC` [GW869979] the “%Inh” value was 3%.
`CCC(=O)c1c(-c2ccccc2)c2cc(Cl)ccc2c(=O)n1Cc1ccc(C(=O)O)cc1` was tested, and the “%Inh” value was 0%.

These compounds were tested on CSNK2A1. Details: concentration: 1 μM, replicates: in singlicate; n = 1.
`CCc1nc(-c2cccc(C)c2)c(-c2ccncc2)s1` was tested, and the “%Inh” value was 4%.
For `COc1cc(OC)cc(-c2cc3cnc(N)nc3nc2NC(=O)NC(C)(C)C)c1`, the “%Inh” value was 0%.
`Nc1ncnc2c1ncn2-c1cccc(F)c1` [SKF-97560] was tested, and the “%Inh” value was 28%.
With `COc1cc2ncn(-c3cc(OCc4ccncc4)c(C(N)=O)s3)c2cc1OC` [GSK336313] the “%Inh” value was 2%.
For `Fc1cccc(CSc2nnc(-c3ccc4c(c3)CCO4)o2)c1`, the “%Inh” value was 16%.
With `CCC(=O)c1c(-c2ccccc2)c2cc(Cl)ccc2c(=O)n1Cc1cc(S(C)(=O)=O)n(CCC(C)(C)O)n1` the “%Inh” value was 17%.
`CCn1c(-c2ccoc2)nc2cnccc21` [SB-733887] was tested, and the “%Inh” value was 0%.
With `CCc1ccc(-c2ccc3c(c2)-c2nn(C)cc2S(=O)(=O)N3C)cc1` the “%Inh” value was 0%.
`COc1ccc(-c2coc3ccc(-c4nnc(SCc5cccc(C#N)c5)o4)cc23)cc1` was tested, and the “%Inh” value was 3%.
For `COC(=O)c1c(-c2ccccc2)c2cc(C)ccc2c(=O)n1Cc1ccccc1`, the “%Inh” value was 0%.
For `Cl.NS(=O)(=O)c1cccc(Nc2cc(-c3ccc(F)cc3)n[nH]2)c1` [GW824645], the “%Inh” value was 0%.
In the case of `COC(=O)c1c(-c2ccccc2)c2cc(Br)ccc2c(=O)n1Cc1ccc(NC(=O)CCC(=O)O)cc1`, the “%Inh” value is reported as 11%.
For `COc1ccc(CNC(=O)NC2CCN(c3ccnc(Nc4ccc(F)cc4)n3)C2)cc1` (centres unmarked) [GSK1379706], the “%Inh” value was 4%.
For `CCS(=O)(=O)c1ccc(OC)c(Nc2ncc(-c3ccc(F)cc3)o2)c1.Cl` [GW591947], the “%Inh” value was 0%.
For `Cc1nn2c(=O)cc(N3CCOCC3)nc2n1Cc1cccc(Cl)c1Cl` [GSK2342769], the “%Inh” value was 16%.
In the case of `CCS(=O)c1ccc(-c2coc3ccc(-c4nnc(C)o4)cc23)cc1` (centres unmarked), the “%Inh” value is reported as 21%.
`COc1cc(Nc2nccc(N3CCC(NC(=O)C(C)c4ccc(Cl)cc4)C3)n2)cc(OC)c1OC` (centres unmarked) [GSK1379757] was tested, and the “%Inh” value was 1%.
`COc1cc2ncn(-c3cc(OCc4ccncc4Br)c(C(N)=O)s3)c2cc1OC` [GW854278] was tested, and the “%Inh” value was 0%.
In the case of `Cl.c1ccc(Cn2cnc3cc(Nc4ncnc5ccccc45)ccc32)cc1` [GW272142], the “%Inh” value is reported as 0%.
`CCC(=O)c1c(-c2ccccc2)c2cc(Cl)ccc2c(=O)n1Cc1cc(C(=O)NC2CC2)n(C)n1` was tested, and the “%Inh” value was 0%.
With `Nc1nccc2scc(-c3ccc4c(c3)CCN4C(=O)Cc3ccccc3)c12` [GSK2576924] the “%Inh” value was 5%.
For `COc1ccc(-c2cc3c(C)nc(N)nc3n([C@H]3CC[C@H](O)CC3)c2=O)cn1`, the “%Inh” value was 0%.
With `Nc1nc(-c2ccccc2F)c(-c2ccnc3ccccc23)s1` [GW560459] the “%Inh” value was 0%.
For `COc1cccc(C2=C(N(C)c3ccccc3)C(=O)NC2=O)c1` [SB-334865], the “%Inh” value was 0%.
`CCn1c(-c2nonc2N)nc2ccccc21` [SB-693162/GW549034] was tested, and the “%Inh” value was 21%.
In the case of `COc1cc2nccc(Nc3ccc(OCc4ccc(NC(C)=O)cc4)cc3)c2cc1OC.Cl` [GW440135], the “%Inh” value is reported as 5%.
With `Cc1ccc(Oc2ccc(Nc3ncnc4cc[nH]c34)cc2C)cn1` the “%Inh” value was 32%.
With `O=C(Nc1n[nH]c2cc(-c3ccccc3F)ccc12)C1CC1` [SB-733371] the “%Inh” value was 3%.
In the case of `O=C1NC(=O)C(c2ccccc2)=C1Nc1cccc(O)c1` [SB-390534], the “%Inh” value is reported as 0%.

Reference: article PMC5540273 (PLoS ONE, 2017)
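Note: KINOMEscan kinase panel screen.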
